Test [1] is described as follows: qHTS assay to identify small molecule antagonists of the thyroid receptor (TR) signaling pathway - cell viability counter screen (AID 743064). Also: nearly all actives have a fitted effect of over 50% in size. Also: potency is read from the fitted curve at half-maximal effect. A digest of the protocol: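 GH3.TRE-Luc rat pituitary cells carrying a TRE-luciferase reporter were treated with compound plus 1 nM T3 (final) for 23.5 h at 37 °C. Viability was then read in the same wells by CellTiter-Fluor fluorescence after a further 30 min.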
Background: In qHTS, concentration-response curves come from the screen itself.

The nature of test [2]: qHTS assay to identify small molecule antagonists of the thyroid receptor (TR) signaling pathway (AID 743065). Also: nearly all actives have a fitted effect of over 55% in size. Also: potency is read from the fitted curve at half-maximal effect. As to activity, negative = inhibition: series mostly up to about 70 µM. A digest of the protocol: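 Antagonism measured as loss of luciferase signal in GH3 cells stably carrying a TRE-luciferase reporter, co-treated with compound and T3 (1 nM final) for 23.5 h at 37 C. Viability was read in the same well by CellTiter-Fluor.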
Test [3] concerns thyroid hormone receptor (rat, GH3 cells). Briefly: qHTS assay to identify small molecule agonists of the thyroid receptor (TR) signaling pathway (AID 743066; calls by dose curve).
Test [4] in a line: qHTS assay to identify small molecule antagonists of the estrogen receptor alpha (ER-alpha) signaling pathway - cell viability counter screen (AID 743074; calls by dose curve;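 also: HEK293 cells carrying ER-alpha-UAS-bla reporter stimulated with 17beta-estradiol; nearly all actives have a fitted effect of over 45% in size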).
Test [5] in a line: qHTS assay to identify small molecule antagonists of the estrogen receptor alpha (ER-alpha) signaling pathway using the BG1 cell line - cell viability counter screen (AID 743081).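 Also: compound given together with 17beta-estradiol as the ER stimulus; series mostly up to about 70 µM; nearly all actives have a fitted effect of over 45% in size.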
The target of another test is Aromatase (Homo sapiens) (UniProt P11511). Briefly: qHTS assay to identify aromatase inhibitors (AID 743083). Also: nearly all actives have a fitted effect of over 55% in size. Also: potency is read from the fitted curve at half-maximal effect. As to activity, negative = inhibition: series mostly up to about 70 µM.
Sequence of Aromatase (Homo sapiens) (P11511 whole entry, looked up): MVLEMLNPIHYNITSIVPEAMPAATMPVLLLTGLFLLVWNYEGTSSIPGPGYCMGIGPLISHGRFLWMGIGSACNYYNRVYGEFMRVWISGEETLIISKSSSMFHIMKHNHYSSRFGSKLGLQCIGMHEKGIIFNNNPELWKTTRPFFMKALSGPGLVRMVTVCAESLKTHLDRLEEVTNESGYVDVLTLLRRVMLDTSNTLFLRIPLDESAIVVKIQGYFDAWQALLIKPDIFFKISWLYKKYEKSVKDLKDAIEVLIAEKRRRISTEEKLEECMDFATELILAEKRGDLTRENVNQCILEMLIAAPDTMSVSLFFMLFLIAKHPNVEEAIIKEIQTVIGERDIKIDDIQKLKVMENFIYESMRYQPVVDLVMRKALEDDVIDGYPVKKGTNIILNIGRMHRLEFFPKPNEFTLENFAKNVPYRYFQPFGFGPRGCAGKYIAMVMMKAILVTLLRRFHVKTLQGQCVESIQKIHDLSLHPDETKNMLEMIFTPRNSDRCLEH
In test [6] the target is Estrogen receptor (Homo sapiens) (UniProt P03372). Briefly: qHTS assay to identify small molecule antagonists of the estrogen receptor alpha (ER-alpha) signaling pathway (AID 743069; active = well fitted curve in the direction sought with a large enough effect in the signal ratio in the repeat runs, not every such curve was filed as active; the % refers to the signal ratio). A digest of the protocol:
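Antagonist mode: compounds in DMSO were co-added with 17beta-estradiol to ER-alpha-bla HEK293 cells (2% charcoal-stripped serum) and left 18 h at 37C. Reporter inhibition was measured as FRET fluorescence after 2 h LiveBLAzer substrate at room temperature.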

The target is the same in test [7]. Briefly: qHTS assay to identify small molecule agonists of the estrogen receptor alpha (ER-alpha) signaling pathway (AID 743075; calls by dose curve;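 also: HEK293 GripTite cells with ER-alpha and UAS-driven beta-lactamase reporter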).
Test [8] has the same target. The experiment in a line: qHTS assay to identify small molecule agonists of the estrogen receptor alpha (ER-alpha) signaling pathway using the BG1 cell line (AID 743079). Also: nearly all actives have a fitted effect of over 20% in size.
Test [9] is described as follows: qHTS assay to identify small molecule antagonists of the estrogen receptor alpha (ER-alpha) signaling pathway using the BG1 cell line (AID 743080; calls by dose curve;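 also: BG1 cells stimulated with 17beta-estradiol alongside compound; series mostly up to about 70 µM; nearly all actives have a fitted effect of over 25% in size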). The procedure, abridged: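 BG1Luc4E2, endogenous ER-alpha, 4xERE-luc; 5 d charcoal-stripped FBS, phenol red free; 24 h plating; cpd + 17beta-estradiol 21.5 h, 37 C/5% CO2; CellTiter-Fluor viability 30 min, then ONE-Glo luciferase 30 min RT.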

Inconclusive results are not listed. Unmarked numbers belong to inactive results. Activity calls are given as the source filed them. Unless noted, calls follow the shape of the dose curve; as a rule, active = well fitted curve in the direction sought with a large enough effect in the repeat runs; inconclusive = weak or mixed curves; inactive = no such curve, though single readings can be large; an effect the other way counts as inactive or inconclusive.
% is scaled to controls: 0 for no effect and ±100 for the full control effect.

Sequence of Estrogen receptor (Homo sapiens) (P03372 whole entry, looked up): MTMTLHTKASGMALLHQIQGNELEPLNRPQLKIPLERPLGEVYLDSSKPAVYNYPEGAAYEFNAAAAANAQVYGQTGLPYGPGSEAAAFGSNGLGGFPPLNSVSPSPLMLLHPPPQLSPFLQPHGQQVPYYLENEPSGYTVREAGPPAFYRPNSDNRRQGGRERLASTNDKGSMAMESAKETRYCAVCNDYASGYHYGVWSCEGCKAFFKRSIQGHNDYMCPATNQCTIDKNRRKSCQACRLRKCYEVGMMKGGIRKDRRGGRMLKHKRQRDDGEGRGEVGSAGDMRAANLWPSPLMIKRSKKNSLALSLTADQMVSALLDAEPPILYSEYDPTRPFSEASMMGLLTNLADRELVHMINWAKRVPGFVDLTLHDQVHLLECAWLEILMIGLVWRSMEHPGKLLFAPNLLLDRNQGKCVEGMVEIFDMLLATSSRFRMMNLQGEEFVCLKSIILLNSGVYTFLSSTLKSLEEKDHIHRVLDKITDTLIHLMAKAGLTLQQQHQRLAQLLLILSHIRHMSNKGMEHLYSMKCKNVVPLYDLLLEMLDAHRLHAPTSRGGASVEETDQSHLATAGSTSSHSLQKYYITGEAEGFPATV

For the compound `CCOCCOCCOCC`, the Potency entry (in test [1]; in test [2]; in the test with Aromatase (Homo sapiens)) was “inactive” throughout. Also, the result in [3], in [4] and in test [5] was inactive.

`O=C(CCN1CCN(CCO)CC1)N1c2ccccc2Sc2ccc(C(F)(F)F)cc21`: the values for the Potency in [1] and in test [2] were 13.3 µM (active) and 21.1 µM (active), respectively. For the same compound, the result in [3], in test [6] and in test [7] was inactive. Also, the Potency result (in [8]; in the test with Aromatase (Homo sapiens)) was “inactive” throughout.

With `CCOC(=O)/C=C/c1ccccc1`, the Potency result (in test [1]; in test [2]; in test [8]; in test [9]; with Aromatase (Homo sapiens)) was “inactive” in each case. For the same compound, the call in test [3], in [6], in test [7] and in test [5] was inactive.

With `c1ccc2nccnc2c1`, the Potency result (in test [1]; in [2]; in [8]; with Aromatase (Homo sapiens)) was “inactive” throughout. Further, the outcome in test [3], in [6], in test [7] and in test [5] was inactive.

Consider `Cc1ccccc1N=O`, for which the Potency entry in test [1] and in test [2] was “inactive” throughout. Besides, the result in test [3], in test [4] and in [5] was inactive.

In the case of `CC(=O)Nc1ccc(S(=O)(=O)Cl)cc1`, the Potency result (in [1]; in test [2]; in the test with Aromatase (Homo sapiens)) was “inactive” in each case. Further, the result in test [3], in [4] and in test [5] was inactive.

With `O=S(=O)(O)CCN1CCN(CCO)CC1`, the Potency entry (in [1]; in test [2]; with Aromatase (Homo sapiens)) was “inactive” throughout. Also, the compound was called inactive in test [3], in test [4] and in [5].

On to `CCCOC(OCCC)OCCC`, for which the Potency result (in test [1]; in test [2]; with Aromatase (Homo sapiens)) was “inactive” throughout. Further, the outcome in test [3], in test [4] and in test [5] was inactive.

`CN(CCOc1ccc(NS(C)(=O)=O)cc1)CCc1ccc(NS(C)(=O)=O)cc1`: the Potency result (in [1]; in test [2]; in [8]; in test [9]; with Aromatase (Homo sapiens)) was “inactive” each time. Also, the result in [3], in test [4], in test [7] and in test [5] was inactive.

Turning to `Nc1cccc(O)c1`, the Potency entry (in [1]; in test [2]; in test [9]; with Aromatase (Homo sapiens)) was “inactive” throughout. Moreover, the outcome in [3], in [6], in test [7] and in test [5] was inactive.

`CCCCCOC(=O)CCC`: the Potency entry (in test [1]; in test [2]; with Aromatase (Homo sapiens)) was “inactive” each time. Also, the result in test [3], in test [4] and in test [5] was inactive.

For `N[C@@H](COP(=O)(O)O)C(=O)O`, the Potency result (in test [1]; in test [2]; in the test with Aromatase (Homo sapiens)) was “inactive” in each case. In addition, the compound was classed as inactive in test [3], in test [4] and in [5].

Consider `CC(C)(C)c1cc(CCC(=O)NN)cc(C(C)(C)C)c1O`, for which the Potency result (in test [1]; in test [2]; in the test with Aromatase (Homo sapiens)) was “inactive” throughout. In addition, the outcome in test [3], in test [4] and in test [5] was inactive.

For `CC(=O)N[C@@H](CCC(=O)O)C(=O)O`, the Potency result (in [1]; in [2]; in the test with Aromatase (Homo sapiens)) was “inactive” throughout. Moreover, the outcome in test [3], in test [4] and in [5] was inactive.

In the case of `CC(S)C(=O)NCC(=O)O` (stereo not drawn), the Potency entry (in [1]; in test [2]; in the test with Aromatase (Homo sapiens)) was “inactive” each time. Besides, the result in test [3], in [4] and in [5] was inactive.

Turning to `C[Si](C)=O`, the activity change, negative = cytotoxic in test [1] was -4.47% [at 8.44 µM]. Besides, the activity, negative = inhibition in test [2] was 0.0327% [at 8.44 µM]; in the test with Aromatase (Homo sapiens), 11% [at 8.47 µM]. Also, the activation in test [3] is 0.231% [at 8.08 µM]. In [4], the activity, negative = cytotoxicity is 5.35% [at 6.72 µM]. For the same compound, the activity change, negative = cytotoxicity in test [5] was -7.83% [at 8.47 µM].

`C#CC(C)N(C)C(=O)Nc1ccc(Cl)cc1` (stereo not drawn): the Potency result (in [1]; in test [2]; with Aromatase (Homo sapiens)) was “inactive” in each case. Besides, the call in [3], in test [4] and in test [5] was inactive.

In the case of `O=S(=O)(O)c1ccc2cc(O)c(S(=O)(=O)O)cc2c1`, the Potency result (in [1]; in [2]; in [8]; in [9]; in the test with Aromatase (Homo sapiens)) was “inactive” each time. The call in [3], in test [6], in [7] and in test [5] was inactive.

As for `BrCCCCCBr`, the Potency result (in [1]; in test [2]; in test [8]; in [9]; with Aromatase (Homo sapiens)) was “inactive” each time. For the same compound, the call in [3], in [6], in [7] and in [5] was inactive.

`COc1ccc(C2CNC(=O)C2)cc1OC1CCCC1` (stereo not drawn): the Potency result (in [1]; in test [2]; in the test with Aromatase (Homo sapiens)) was “inactive” each time. For the same compound, the call in [3], in test [4] and in test [5] was inactive.

For `CCc1ccc(C=O)cc1`, the Potency result (in test [1]; in test [2]; with Aromatase (Homo sapiens)) was “inactive” throughout. For the same compound, the call in test [3], in test [4] and in [5] was inactive.

Take `O=C(OCC1(COC(=O)c2cccnc2)CCCC(COC(=O)c2cccnc2)(COC(=O)c2cccnc2)C1O)c1cccnc1`: the Potency entry (in test [1]; in [2]; with Aromatase (Homo sapiens)) was “inactive” in each case. In addition, the compound was classed as inactive in [3], in test [4] and in [5].

For the compound `O=C(NCC(O)CO)c1c(I)c(C(=O)NCC(O)CO)c(I)c(N(CCO)C(=O)CO)c1I` (stereo not drawn), the Potency entry in test [1] and in [2] was “inactive” in each case. The compound was classed as inactive in test [3], in test [4] and in test [5].

Regarding `CCN1CCc2nc(N)oc2CC1`, the Potency entry (in [1]; in test [2]; in test [8]; with Aromatase (Homo sapiens)) was “inactive” each time. For the same compound, the compound was classed as inactive in test [3], in [4], in test [7] and in test [5].

On to `C[Si](C)(C)C`, for which the Potency entry (in test [1]; in test [2]; in the test with Aromatase (Homo sapiens)) was “inactive” each time. Moreover, the outcome in test [3], in [4] and in [5] was inactive.

Take `Cc1c(I)c(=O)n(-c2ccccc2)n1C`: the Potency result (in [1]; in test [2]; in test [8]; with Aromatase (Homo sapiens)) was “inactive” throughout. In addition, the outcome in test [3], in [6], in [7] and in test [5] was inactive.

In the case of `CC(C)C[C@H](NC(=O)CNC(=O)[C@H](Cc1ccc(O)cc1)NC(=O)[C@H](CO)NC(=O)[C@H](Cc1c[nH]c2ccccc12)NC(=O)[C@H](Cc1cnc[nH]1)NC(=O)[C@@H]1CCC(=O)N1)C(=O)N[C@@H](CCCN=C(N)N)C(=O)N1CCC[C@H]1C(=O)NCC(N)=O` (stereo in doubt), the Potency entry in test [1] and in test [2] was “inactive” each time. The result in test [3] and in [4] was inactive.

Regarding `CCC(C=O)CC`, the Potency entry (in test [1]; in test [2]; with Aromatase (Homo sapiens)) was “inactive” each time. Further, the outcome in test [3], in test [4] and in test [5] was inactive.

For the compound `BrCc1cccc(Oc2ccccc2)c1`, the Potency result (in test [1]; in test [2]; with Aromatase (Homo sapiens)) was “inactive” throughout. Besides, the call in [3], in test [4] and in [5] was inactive.

As to `NCCS`, the Potency entry (in test [1]; in test [2]; with Aromatase (Homo sapiens)) was “inactive” throughout. For the same compound, the call in [3], in test [4] and in test [5] was inactive.

On to `Cc1ccc(C=O)cc1C`, for which the Potency entry (in test [1]; in test [8]; in [9]; with Aromatase (Homo sapiens)) was “inactive” in each case. Further, the compound was classed as inactive in test [6], in test [4], in test [7] and in [5].

`O=C(NCCN1CCOCC1)c1ccc(Cl)cc1`: the Potency result (in test [1]; in test [2]; with Aromatase (Homo sapiens)) was “inactive” each time. Besides, the call in test [3], in [4] and in test [5] was inactive.

On to `CC(C)(C)OC(=O)c1ccc(O)cc1`, for which the Potency result (in test [1]; in test [2]; with Aromatase (Homo sapiens)) was “inactive” each time. Moreover, the compound was classed as inactive in test [3], in test [4] and in test [5].

As to `CCOc1cc([N+](=O)[O-])c(OCC)cc1N1CCOCC1`, the Potency entry in [1], in test [8] and in test [9] was “inactive” in each case. Moreover, the result in [3], in test [4], in [7] and in test [5] was inactive. In the test with Aromatase (Homo sapiens), the Potency is 34.4 µM (active).

On to `C[C@H](N)[C@H](O)c1cccc(O)c1`, for which the Potency result (in test [1]; in [8]; in test [9]; with Aromatase (Homo sapiens)) was “inactive” in each case. Further, the call in test [6], in test [4], in test [7] and in test [5] was inactive.

These data come from PubChem BioAssay (Tox21).
